Screening data as filed in PubChem.
A selection: hits, their analogues and other compounds. The true share with any hit is near 4.1%.
hcDAF-12 act – H. contortus DAF-12 nuclear receptor activators, primary screen, cell-based, luminescence, HEK293, lit1-tk-luc reporter; activation, % at 6.8 µM; HEK293 hcDAF-12 lit1-tk-luc reporter; 0% DMSO, 100% Δ7-dafachronic acid; AID 652067, 2013; 1.4% of 370,000 active;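 active = activation above the mean of all tested compounds plus 3 SD, cut at about 5.5% in these data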;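 also: 100% = response to 3 µM Δ7-dafachronic acid high control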
DAX1 inh-1 – DAX1 (NR0B1) inhibitors, primary screen, cell-based, HEK293, Gal4-DAX1, luciferase luminescence | inhibition, % at 6.75 µM | HEK293 Gal4-DAX1 luciferase reporter | 0.99% of 340,000 active;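 active = inhibition above the mean over all tested compounds plus 3 SD, cut at about 4.2% in these data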;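 also: 0% = DAX1-transfected cells with DMSO and 100% = empty-vector control cells with DMSO; inhibition shows as a rise in luminescence from relieved DAX1 repression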
Target sequence (P51843 207-470 limits assumed): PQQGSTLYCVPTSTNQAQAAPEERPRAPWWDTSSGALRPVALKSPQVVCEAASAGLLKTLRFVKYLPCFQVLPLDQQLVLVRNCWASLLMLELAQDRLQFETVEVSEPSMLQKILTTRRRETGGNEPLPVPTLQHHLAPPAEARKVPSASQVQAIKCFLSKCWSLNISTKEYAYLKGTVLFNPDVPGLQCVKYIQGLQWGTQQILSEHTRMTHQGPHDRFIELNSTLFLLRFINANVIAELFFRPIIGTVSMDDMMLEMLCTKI
ssDAF-12 act – S. stercoralis DAF-12 nuclear receptor activators, primary screen, cell-based, luminescence, HEK293, GRIP1 co-expression, lit1-tk-luc; Nuclear hormone receptor DAF-12 (Strongyloides stercoralis); AID 652126, 2013; HEK293 ssDAF-12/GRIP1 lit1-tk-luc reporter; % of 3 µM dafachronic acid response; 1% of 370,000 active; activation, % at 6.8 µM;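 active = activation above the mean over all tested compounds plus 3 SD, cut at about 0.9% in these data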;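 also: 0% = DMSO-only wells and 100% = 3 µM delta7-dafachronic acid wells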
hgDAF12 agonist – H. glycines DAF-12 receptor agonists, primary screen, cell-based, luminescence, HEK293, GAL4 fusion, UAS-luciferase; activation, % at 6.8 µM; 1.8% of 370,000 active; HEK293 GAL4-hgDAF12 UAS-luciferase reporter, agonist luminescence; normalized to butyrate control; AID 687014, 2013; Nuclear hormone receptor DAF-12 (Heterodera glycines), GAL4 fusion;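 active = activation above a cutoff set at the mean of all screened compounds plus 3 SD, cut at about 10% in these data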;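 also: 0% = DMSO wells and 100% = sodium butyrate wells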
DAX1 inh-2 – DAX1 (NR0B1) inhibitors on StAR promoter, primary screen, cell-based, luminescence, SF-1 (NR5A1), full-length DAX-1; 1.1% of 370,000 active; AID 652010, 2013; inhibition, % at 6.8 µM; HEK293T StAR-luciferase reporter, SF-1/DAX-1 repression relief;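 active = inhibition above the mean over all tested compounds plus 3 SD, cut at about 3.6% in these data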;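 also: 0% = DAX-1 cells with DMSO and 100% = cells lacking DAX-1 with DMSO; higher inhibition means more luminescence from relief of DAX-1 repression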
Starred values were filed as active, the others as inactive.

For CCOC(=O)N1Cc2cc3ccccc3nc2C1 the results were hcDAF-12 act 4, DAX1 inh-1 3, ssDAF-12 act 0.9*, hgDAF12 agonist 9 and DAX1 inh-2 2.
Screening Nc1nc(CCl)nc(Nc2ccccc2)n1 returned hcDAF-12 act 2, DAX1 inh-1 -2, ssDAF-12 act -2, hgDAF12 agonist 3 and DAX1 inh-2 -1.
`CCc1ccc(NC(=O)c2cc(-c3cccs3)on2)cc1` gave hcDAF-12 act -1, DAX1 inh-1 2, ssDAF-12 act 0, hgDAF12 agonist 8 and DAX1 inh-2 1.
`CCOC(=O)[C@]12CCCC=C1N(Cc1ccc(OC)cc1)C(=O)[C@@H]2CC(=O)NCCC(C)C` gave hcDAF-12 act -3, ssDAF-12 act -1, hgDAF12 agonist 4 and DAX1 inh-2 -2.
Screening O=[N+]([O-])c1cccc(OC[C@@H](O)CN2CCC(C(O)(c3ccccc3)c3ccccc3)CC2)c1 returned hcDAF-12 act -2, ssDAF-12 act -1, hgDAF12 agonist -2 and DAX1 inh-2 0.
Screening CN(C)CCCN=c1cc(-c2ccccc2)oc2ccc(Cl)cc12 returned hcDAF-12 act 5, DAX1 inh-1 6.3*, ssDAF-12 act 0, hgDAF12 agonist 10 and DAX1 inh-2 4.4*.
CCCCCn1c(=O)[nH]c2cc(C(=O)NC3CCN(Cc4ccccc4)CC3)ccc2c1=O was read as hcDAF-12 act -1, DAX1 inh-1 6.5*, ssDAF-12 act -2, hgDAF12 agonist -3 and DAX1 inh-2 0.
For CCCCN1CCS(=O)(=O)N(Cc2ccc(Cl)cc2)C(C(=O)OC)C1 (stereo unspecified) the results were hcDAF-12 act -3, ssDAF-12 act -1, hgDAF12 agonist -1 and DAX1 inh-2 -1.
Screening O=C(NCC(=O)N1CCCCCCC1)c1ccc(Br)o1 returned hcDAF-12 act 1, DAX1 inh-1 6.0*, ssDAF-12 act -1, hgDAF12 agonist 2 and DAX1 inh-2 1.
For CN1c2ccccc2C(=O)NC1c1ccc(Cl)cc1 (stereo unspecified) the results were hcDAF-12 act -1, DAX1 inh-1 0, ssDAF-12 act -1, hgDAF12 agonist -1 and DAX1 inh-2 0.
COC(=O)c1ccc(C(=O)Nc2ccc(F)cc2)cc1 was read as hcDAF-12 act 2, DAX1 inh-1 2, ssDAF-12 act -1, hgDAF12 agonist 2 and DAX1 inh-2 0.
For C/C(=N\NC(=O)c1ccoc1C)c1cccc2ccccc12 the results were hcDAF-12 act 3, DAX1 inh-1 0, ssDAF-12 act 0, hgDAF12 agonist 13* and DAX1 inh-2 1.
For CCCC(=O)Nc1c(C(=O)OCC)[nH]c2ccccc12 the results were hcDAF-12 act 4, DAX1 inh-1 2, ssDAF-12 act 0, hgDAF12 agonist 4 and DAX1 inh-2 1.
Screening COC(=O)CSc1nc2cc3c(cc2cc1C#N)OCO3 returned hcDAF-12 act 3, DAX1 inh-1 4.7*, ssDAF-12 act 0, hgDAF12 agonist 12* and DAX1 inh-2 3.7*.
`CCCC1CCC2(CCCN2CCOC(=S)Nc2cccc(Cl)c2)CC1` (stereo unspecified) gave hcDAF-12 act -3, ssDAF-12 act -2 and hgDAF12 agonist 1.
`O=C(N/N=C/c1ccccc1OC(=O)c1ccc2c(c1)OCO2)c1cccc(F)c1` gave hcDAF-12 act -1, DAX1 inh-1 2, ssDAF-12 act -1, hgDAF12 agonist 5 and DAX1 inh-2 0.
O=C(NC(=S)Nc1ccc2cn[nH]c2c1)c1ccccc1 was read as hcDAF-12 act 4, DAX1 inh-1 2, ssDAF-12 act 0, hgDAF12 agonist 12* and DAX1 inh-2 3.6*.
